Results taken from PubChem BioAssay (EPA / NIEHS).
Calls of active or inactive are those of the source. How the source made its calls: active means hit-call score of the fitted dose curve at least 0.9, where 1 is the maximum; inactive means score below 0.9.

Experiments:
[1] = read-out: Transforming growth factor beta 1 (TGFb1), TGFB1 (gene 7040); assay: BSK_KF3CT_TGFb1: BioMAP Diversity Plus: KF3CT Assay for Transforming growth factor beta 1 (TGFb1) Biomarker Activity (AID 2283072); conditions: primary human keratinocytes with fibroblasts; actives raise or lower the signal
Method in brief: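 Primary human skin cells (keratinocytes, foreskin fibroblasts) were co-cultured, exposed to test chemical and sampled at 24 h. TGF-b1 levels were measured by ELISA and fitted bidirectionally relative to DMSO.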

[2] = read-out: C-C motif chemokine 2 (Homo sapiens) (UniProt P13500); assay: BSK_KF3CT_MCP1: BioMAP Diversity Plus: KF3CT Assay for Monocyte Chemoattractant Protein 1 (MCP1/CCL2) Biomarker Activity (AID 2283073); conditions: primary human keratinocytes with fibroblasts; actives raise or lower the signal
Method in brief: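 Human keratinocyte–foreskin fibroblast co-culture; MCP-1 measured by ELISA 24 h after dosing. Bidirectional fit vs DMSO; cytotoxicity tracked by SRB total protein in parallel cultures.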

[3] = read-out: Matrix Metallopeptidase 9 (MMP9), MMP9 (gene 4318); assay: BSK_KF3CT_MMP9: BioMAP Diversity Plus: KF3CT Assay for Matrix Metallopeptidase 9 (MMP9) Biomarker Activity (AID 2283074); conditions: primary human keratinocytes with fibroblasts; actives raise or lower the signal;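 on AC50: MMP9 protein level quantified by ELISA in the co-culture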
Method in brief: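 Human keratinocyte/foreskin fibroblast co-culture; compound added; 24 h; MMP-9 by ELISA; bidirectional fit vs DMSO baseline.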

[4] = read-out: urokinase plasminogen activator (uPA), PLAU (gene 5328); assay: BSK_KF3CT_uPA: BioMAP Diversity Plus: KF3CT Assay for urokinase plasminogen activator (uPA) Biomarker Activity (AID 2283075); conditions: primary human keratinocytes with fibroblasts; actives raise or lower the signal
Method in brief: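 ELISA readout of uPA, analyzed for signal gain or loss relative to DMSO, from a human primary keratinocyte–foreskin fibroblast co-culture measured 24 h after chemical treatment.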

CD40, CD40 (gene 958) [5] = assay: BSK_LPS_CD40: BioMAP Diversity Plus: LPS Assay for CD40 Biomarker Activity (AID 2283076); conditions: primary human HUVEC with PBMC; actives raise or lower the signal
Method in brief: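 HUVEC plus PBMC co-culture stimulated with LPS; CD40 quantified by ELISA 24 h after compound dosing. Fitting was bidirectional relative to DMSO. SRB staining of parallel cultures flagged overt cytotoxicity.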

[6] = read-out: E-selectin (Homo sapiens) (UniProt P16581); assay: BSK_LPS_Eselectin: BioMAP Diversity Plus: LPS Assay for Eselectin Biomarker Activity (AID 2283077); conditions: primary human HUVEC with PBMC; actives raise or lower the signal
Method in brief: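 Human umbilical vein endothelial cells co-cultured with PBMC under LPS stimulation; cell-surface E-selectin measured by ELISA 24 h after dosing. Change in either direction versus DMSO, with SRB total-protein staining in parallel cultures for cytotoxicity.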

[7] = read-out: Interleukin-8 (IL8), CXCL8 (gene 3576); assay: BSK_LPS_IL8: BioMAP Diversity Plus: LPS Assay for Interleukin-8 (IL8) Biomarker Activity (AID 2283078); conditions: primary human HUVEC with PBMC; actives raise or lower the signal
Method in brief: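 Human umbilical vein endothelial cells co-cultured with PBMC, LPS-stimulated, exposed to compound for 24 h. IL-8 quantified by ELISA; fitted in both directions against DMSO, with SRB total-protein staining of parallel cultures for cytotoxicity.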

[8] = BSK_LPS_SRB: Viability Assessment in the BioMAP Diversity Plus: LPS Assay (AID 2283079); conditions: primary human HUVEC with PBMC;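 further: total protein by sulforhodamine B absorbance as a cytotoxicity measure; measured one day after compound addition; fitted in both directions against DMSO so loss or gain of signal counts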
Method in brief: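 Co-culture of human umbilical vein endothelial cells and PBMC, read 24 h after dosing. Total protein by 0.1% SRB staining after 10% TCA fixation, absorbance at 560 nm; bidirectional fit against DMSO.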

[9] = read-out: Interleukin-1 alpha (IL1a), IL1A (gene 3552); assay: BSK_LPS_IL1a: BioMAP Diversity Plus: LPS Assay for Interleukin-1 alpha (IL1a) Biomarker Activity (AID 2283080); conditions: primary human HUVEC with PBMC; actives raise or lower the signal
Method in brief: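 Human umbilical vein endothelial cells co-cultured with PBMC and stimulated with LPS; IL-1a measured by ELISA 24 h after dosing. Bidirectional fitting against DMSO; cytotoxicity checked by SRB staining in parallel cultures.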

[10] = read-out: Monocyte Chemoattractant Protein-1 (MCP1), CCL2 (gene 6347); assay: BSK_LPS_MCP1: BioMAP Diversity Plus: LPS Assay for Monocyte Chemoattractant Protein-1 (MCP1) Biomarker Activity (AID 2283081); conditions: primary human HUVEC with PBMC; actives raise or lower the signal
Method in brief: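 Human umbilical vein endothelial cells co-cultured with PBMC, LPS-stimulated; secreted MCP-1 measured by ELISA 24 h after compound addition. Bidirectional curve fitting against DMSO baseline; SRB total-protein staining in parallel cultures for cytotoxicity.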

[11] = BSK_LPS_PGE2: BioMAP Diversity Plus: LPS Assay for Prostaglandin E2 (PGE2) Biomarker Activity (AID 2283082); conditions: primary human HUVEC with PBMC; actives raise or lower the signal;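 on AC50: secreted prostaglandin E2 measured by ELISA in LPS-stimulated co-culture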
Method in brief: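 LPS-activated HUVEC/PBMC co-culture; cmpd dosed, 24 h; PGE2 by ELISA; bidirectional fit vs DMSO; SRB (0.1%, TCA-fixed, 560 nm) in parallel plates for overt cytotox.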

[12] = read-out: Macrophage colony-stimulating factor (MCSF), CSF1 (gene 1435); assay: BSK_LPS_MCSF: BioMAP Diversity Plus: LPS Assay for Macrophage colony-stimulating factor (MCSF) Biomarker Activity (AID 2283083); conditions: primary human HUVEC with PBMC; actives raise or lower the signal
Method in brief: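 HUVEC–PBMC co-culture, M-CSF measured by ELISA 24 h after chemical dosing. Fitted in both directions relative to DMSO as negative control; overt cytotoxicity assessed by SRB total-protein staining in parallel cultures.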

[13] = read-out: Tissue Factor, F3 (gene 2152); assay: BSK_LPS_TissueFactor: BioMAP Diversity Plus: LPS Assay for Tissue Factor Biomarker Activity (AID 2283084); conditions: primary human HUVEC with PBMC; actives raise or lower the signal
Method in brief: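 Human umbilical vein endothelial cells co-cultured with PBMC were dosed with compound. Cell-surface CD142 was measured by ELISA 24 h later. Activity was fitted bidirectionally against DMSO, with SRB total-protein staining in parallel cultures for cytotoxicity.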

[14] = read-out: Tumor necrosis factor (Homo sapiens) (UniProt P01375); assay: BSK_LPS_TNFa: BioMAP Diversity Plus: LPS Assay for Tumour Necrosis Factor alpha (TNFa) Biomarker Activity (AID 2283085); conditions: primary human HUVEC with PBMC; actives raise or lower the signal
Method in brief: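 Read-out is ELISA of TNFa in primary human endothelial cell–PBMC co-cultures at 24 h after compound. Activity in either direction was fitted against DMSO.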

[15] = read-out: Vascular cell adhesion molecule 1 (VCAM1), VCAM1 (gene 7412); assay: BSK_LPS_VCAM1: BioMAP Diversity Plus: LPS Assay for Vascular cell adhesion molecule 1 (VCAM1) Biomarker Activity (AID 2283086); conditions: primary human HUVEC with PBMC; actives raise or lower the signal
Method in brief: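 HUVEC + PBMC co-culture, LPS system; compound 24 h; VCAM-1 by ELISA; bidirectional fit vs DMSO control; parallel SRB (0.1%, TCA-fixed, 560 nm) for cytotoxicity.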

CD38, CD38 (gene 952) = assay: BSK_SAg_CD38: BioMAP Diversity Plus: SAg Assay for CD38 Biomarker Activity (AID 2283087); conditions: primary human HUVEC with PBMC; actives raise or lower the signal
Method in brief: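 Human HUVEC plus PBMC co-culture stimulated with superantigen; CD38 measured by ELISA 24 h after chemical dosing. Fluorescence read-out, bidirectional fit against DMSO; cytotoxicity tracked in parallel by SRB and Alamar Blue.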

CD40, CD40 (gene 958) [16] = assay: BSK_SAg_CD40: BioMAP Diversity Plus: SAg Assay for CD40 Biomarker Activity (AID 2283088); conditions: primary human HUVEC with PBMC; actives raise or lower the signal
Method in brief: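 HUVEC plus PBMC co-culture, superantigen-activated, with CD40 read by ELISA 24 h after dosing. Curves fitted in both directions against DMSO. Overt cytotoxicity checked by parallel SRB total-protein staining.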

CD69, CD69 (gene 969) = assay: BSK_SAg_CD69: BioMAP Diversity Plus: SAg Assay for CD69 Biomarker Activity (AID 2283089); conditions: primary human HUVEC with PBMC; actives raise or lower the signal;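 on AC50: cell surface CD69 protein quantified by ELISA with fluorescence detection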
Method in brief: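 HUVEC co-cultured with PBMC were dosed with chemical, and CD69 was measured by ELISA with fluorescence read-out 24 h later. Bidirectional curve fitting used DMSO as negative control and activity baseline.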

[17] = read-out: Monocyte Chemoattractant Protein-1 (MCP1), CCL2 (gene 6347); assay: BSK_SAg_MCP1: BioMAP Diversity Plus: SAg Assay for Monocyte Chemoattractant Protein-1 (MCP1) Biomarker Activity (AID 2283090); conditions: primary human HUVEC with PBMC; actives raise or lower the signal
Method in brief: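 MCP-1 levels in the endothelial–PBMC SAg co-culture were quantified by ELISA at 24 h post-dosing; both increases and decreases versus DMSO scored. Cytotoxicity monitored by SRB total protein in parallel cultures.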

[18] = read-out: E-selectin (Homo sapiens) (UniProt P16581); assay: BSK_SAg_Eselectin: BioMAP Diversity Plus: SAg Assay for Eselectin Biomarker Activity (AID 2283091); conditions: primary human HUVEC with PBMC; actives raise or lower the signal
Method in brief: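 Human umbilical vein endothelial cells co-cultured with peripheral blood mononuclear cells, SAg system. E-selectin is measured by ELISA 24 h after dosing and fitted bidirectionally against DMSO. Cytotoxicity is checked by SRB staining of parallel cultures.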

Tumor necrosis factor (Homo sapiens), sequence (P01375 whole entry, looked up): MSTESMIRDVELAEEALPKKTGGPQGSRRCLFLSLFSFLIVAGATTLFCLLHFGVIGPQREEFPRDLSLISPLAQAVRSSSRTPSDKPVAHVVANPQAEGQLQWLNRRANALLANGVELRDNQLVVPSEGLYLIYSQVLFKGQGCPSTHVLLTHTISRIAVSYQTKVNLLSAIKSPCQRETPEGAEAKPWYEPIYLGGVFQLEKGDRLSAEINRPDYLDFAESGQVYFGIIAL
E-selectin (Homo sapiens), sequence (P16581 whole entry, looked up): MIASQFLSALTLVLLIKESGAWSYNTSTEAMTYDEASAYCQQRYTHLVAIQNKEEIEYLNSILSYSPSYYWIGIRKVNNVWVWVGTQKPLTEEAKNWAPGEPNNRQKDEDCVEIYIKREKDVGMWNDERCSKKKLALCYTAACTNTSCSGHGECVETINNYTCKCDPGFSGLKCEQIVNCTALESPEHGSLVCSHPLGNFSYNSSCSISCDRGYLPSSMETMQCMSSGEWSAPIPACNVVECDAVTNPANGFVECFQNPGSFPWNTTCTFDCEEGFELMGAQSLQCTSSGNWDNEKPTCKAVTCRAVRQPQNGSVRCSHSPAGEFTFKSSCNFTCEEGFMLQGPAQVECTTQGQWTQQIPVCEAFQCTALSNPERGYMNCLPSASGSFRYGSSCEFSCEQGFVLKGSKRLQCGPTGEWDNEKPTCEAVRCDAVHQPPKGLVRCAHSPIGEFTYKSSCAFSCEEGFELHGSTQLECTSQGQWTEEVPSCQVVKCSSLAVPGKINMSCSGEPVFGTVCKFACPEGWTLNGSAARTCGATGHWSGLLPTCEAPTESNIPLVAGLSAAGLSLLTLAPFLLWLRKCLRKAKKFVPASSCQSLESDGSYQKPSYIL

For CCCC(=O)O, which outcome [1] is on record?
The outcome was “inactive”.

And the outcome [2]?
Its outcome is “inactive”.

What about the outcome [3] of the same compound?
Its outcome is “inactive”.

What about the outcome [4] of the same compound?
The outcome was “inactive”.

And the outcome (CD40, CD40 (gene 958) [5])?
The outcome was “inactive”.

And the outcome [6]?
The outcome was “inactive”.

And the outcome [7]?
The outcome was “inactive”.

And the outcome [8]?
Its outcome is “inactive”.

And the outcome [9]?
The outcome was “inactive”.

What about the outcome [10] of the same compound?
The outcome was “inactive”.

And the outcome [11]?
The outcome was “inactive”.

And the outcome [12]?
Its outcome is “inactive”.

What about the outcome [13] of the same compound?
Its outcome is “inactive”.

What about the outcome [14] of the same compound?
The outcome was “inactive”.

And the outcome [15]?
Its outcome is “inactive”.

And the outcome (CD38, CD38 (gene 952))?
Its outcome is “inactive”.

And the outcome (CD40, CD40 (gene 958) [16])?
The outcome was “inactive”.

And the outcome (CD69, CD69 (gene 969))?
Its outcome is “inactive”.

What about the outcome [17] of the same compound?
Its outcome is “inactive”.

What about the outcome [18] of the same compound?
Its outcome is “inactive”.

With Oc1ccccc1O as the compound, how does the AC50 [1] read?
Its AC50 is 10.4 µM (active).

And the AC50 [2]?
Its AC50 is 1.14 µM (active).

What about the AC50 [3] of the same compound?
The AC50 was 8.72 µM (active).

What about the AC50 [4] of the same compound?
Its AC50 is 20 µM (active).

And the AC50 (CD40, CD40 (gene 958) [5])?
The AC50 was 7.33 µM (active).

What about the outcome [6] of the same compound?
The outcome was “inactive”.

And the outcome [7]?
The outcome was “inactive”.

What about the AC50 [8] of the same compound?
The AC50 was 7.37 µM (active).

What about the outcome [9] of the same compound?
Its outcome is “inactive”.

And the outcome [10]?
Its outcome is “inactive”.

What about the AC50 [11] of the same compound?
The AC50 was 14.4 µM (active).

What about the AC50 [12] of the same compound?
Its AC50 is 3.92 µM (active).

What about the outcome [13] of the same compound?
The outcome was “inactive”.

And the outcome [14]?
Its outcome is “inactive”.

What about the outcome (CD38, CD38 (gene 952)) of the same compound?
The outcome was “inactive”.

And the AC50 (CD40, CD40 (gene 958) [16])?
The AC50 was 4.21 µM (active).

And the AC50 (CD69, CD69 (gene 969))?
Its AC50 is 5.69 µM (active).

What about the outcome [17] of the same compound?
Its outcome is “inactive”.

And the outcome [18]?
The outcome was “inactive”.

For O=C(O)c1cccnc1, which outcome [1] is on record?
The outcome was “inactive”.

What about the outcome [2] of the same compound?
The outcome was “inactive”.

What about the outcome [3] of the same compound?
The outcome was “inactive”.

And the outcome [4]?
The outcome was “inactive”.

What about the outcome (CD40, CD40 (gene 958) [5]) of the same compound?
The outcome was “inactive”.

And the outcome [6]?
Its outcome is “inactive”.

What about the outcome [7] of the same compound?
Its outcome is “inactive”.

What about the outcome [8] of the same compound?
The outcome was “inactive”.

What about the outcome [9] of the same compound?
Its outcome is “inactive”.

And the outcome [10]?
The outcome was “inactive”.

And the outcome [11]?
The outcome was “inactive”.

What about the outcome [12] of the same compound?
The outcome was “inactive”.

And the outcome [13]?
Its outcome is “inactive”.

What about the outcome [14] of the same compound?
Its outcome is “inactive”.

And the outcome (CD38, CD38 (gene 952))?
The outcome was “inactive”.

What about the outcome (CD40, CD40 (gene 958) [16]) of the same compound?
Its outcome is “inactive”.

What about the outcome (CD69, CD69 (gene 969)) of the same compound?
The outcome was “inactive”.

And the outcome [17]?
The outcome was “inactive”.

What about the outcome [18] of the same compound?
The outcome was “inactive”.
